Reference: the supplement of paper PMC9694430

What was measured:
Assay in all cases: thermal shift delta Tm vs DMSO control; higher = stronger stabilization (binding)
Conditions in all cases: 12.5 µM; protein concentration 2 µM
LOC_OS02G45750-cb003 = system: LOC_OS02G45750-cb003
Method in brief: (§1)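 Thermal shift values come from differential scanning fluorimetry on purified rice kinase domains made in E. coli, with melting temperatures obtained from Boltzmann fits. Samples of 19.5 μl held 2 μM kinase, 100 mM potassium phosphate pH 7.5, 150 mM NaCl, 10% glycerol, 5 × SYPRO Orange and compound in DMSO, and were heated from 25°C to 95°C at 0.05°C/s. Each shift is a triplicate mean relative to the DMSO-only protein sample.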

LOC_OS02G54510-cb004 = system: LOC_OS02G54510-cb004
Method in brief: as §1

LOC_OS03G04050-cb001 = system: LOC_OS03G04050-cb001
Method in brief: as §1

LOC_OS03G12390-cb001 = system: LOC_OS03G12390-cb001
Method in brief: as §1

LOC_OS03G27990-cb004 = system: LOC_OS03G27990-cb004
Method in brief: as §1

LOC_OS03G50450-cb001 = system: LOC_OS03G50450-cb001
Method in brief: as §1

LOC_OS03G50810-cb003 = system: LOC_OS03G50810-cb003
Method in brief: as §1

LOC_OS04G35114-cb001 = system: LOC_OS04G35114-cb001
Method in brief: as §1

LOC_OS04G38480-cb003 = system: T1, LOC_OS04G38480-cb003
T1 sequence (whole entry): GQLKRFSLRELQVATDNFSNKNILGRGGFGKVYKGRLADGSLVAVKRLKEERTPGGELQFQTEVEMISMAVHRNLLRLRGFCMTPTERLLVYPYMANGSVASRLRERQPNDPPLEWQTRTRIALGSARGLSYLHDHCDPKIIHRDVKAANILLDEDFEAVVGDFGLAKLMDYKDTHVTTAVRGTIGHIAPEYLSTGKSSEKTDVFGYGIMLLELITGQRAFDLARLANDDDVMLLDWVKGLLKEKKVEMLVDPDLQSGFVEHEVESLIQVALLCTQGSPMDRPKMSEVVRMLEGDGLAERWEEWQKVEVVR
Method in brief: as §1

LOC_OS04G41100-cb001 = system: T2, LOC_OS04G41100-cb001
T2 sequence (whole entry): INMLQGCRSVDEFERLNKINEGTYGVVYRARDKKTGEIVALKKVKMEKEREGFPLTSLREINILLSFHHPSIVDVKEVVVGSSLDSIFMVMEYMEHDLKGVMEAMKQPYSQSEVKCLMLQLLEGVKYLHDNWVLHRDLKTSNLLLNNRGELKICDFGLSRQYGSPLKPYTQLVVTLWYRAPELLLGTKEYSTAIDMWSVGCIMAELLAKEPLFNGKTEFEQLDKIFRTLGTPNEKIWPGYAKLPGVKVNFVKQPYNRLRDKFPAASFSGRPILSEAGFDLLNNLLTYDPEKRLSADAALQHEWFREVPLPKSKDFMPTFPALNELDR
Method in brief: as §1
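Also: purified Escherichia coli-expressed rice kinase domain construct.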

| Structure (SMILES) | thermal shift delta Tm (LOC_OS02G45750-cb003) | thermal shift delta Tm (LOC_OS02G54510-cb004) | thermal shift delta Tm (LOC_OS03G04050-cb001) | thermal shift delta Tm (LOC_OS03G12390-cb001) | thermal shift delta Tm (LOC_OS03G27990-cb004) | thermal shift delta Tm (LOC_OS03G50450-cb001) | thermal shift delta Tm (LOC_OS03G50810-cb003) | thermal shift delta Tm (LOC_OS04G35114-cb001) | thermal shift delta Tm (LOC_OS04G38480-cb003) | thermal shift delta Tm (LOC_OS04G41100-cb001) |
| --- | --- | --- | --- | --- | --- | --- | --- | --- | --- | --- |
| O=C1c2c(O)cc(O)cc2OC(c2ccc(O)c(O)c2)C1O (stereo not given) [Taxifolin (Dihydroquercetin)] | 0.74 °C | -0.16 °C | 0.4 °C | 0.47 °C | 0.2 °C | 0.2 °C | 0.08 °C | 0.29 °C | 0.17 °C | 0.5 °C |
| Cc1ccc(Nc2cc(N[C@@H]3CCCC[C@@H]3N)nnc2C(N)=O)nc1C | 2.16 °C | 0.73 °C | 0.52 °C | 2.19 °C | 1.5 °C | 1.66 °C | 1.11 °C | 1.06 °C | 1.11 °C | 0.51 °C |
| CC(C)(C)c1cc(NC(=O)Nc2ccc(Oc3ccnc4[nH]c(=O)cnc34)cc2F)n(-c2ccccc2)n1 | 8.1 °C | 3.28 °C | 0.21 °C | 4.04 °C | 0.22 °C | 0.17 °C | 2.66 °C | 0.44 °C | 2.2 °C | 7.51 °C |
| Cc1nc(Nc2cnn(C3CCNCC3)c2)nc2c1N(C)C(=O)c1cc3ccccc3cc1N2C | 2.86 °C | -0.12 °C | 0.18 °C | 1.89 °C | 0.13 °C | 0.69 °C | 0.96 °C | 1.48 °C | 1.64 °C | 0.38 °C |
| CCN1CCN(Cc2ccc(C(=O)Nc3ccc(C)c(Oc4ccc5c(c4)CC(=O)N5)c3)cc2C(F)(F)F)CC1 | 1.5 °C | 0.41 °C | 0.79 °C | 0.12 °C | 0.67 °C | 1.13 °C | 0.7 °C | 1.2 °C | 1.7 °C | 0.5 °C |
| CC(=O)Nc1nc(C)c(-c2ccc(Cl)c(S(=O)(=O)NCCO)c2)s1 | 1.06 °C | 0.31 °C | 0.56 °C | 0.64 °C | 0.19 °C | 0.73 °C | 0.75 °C | 1.53 °C | 0.78 °C | 0.77 °C |
| Cc1ccc2nc(NCCN)c3ncc(C)n3c2c1 | 1.07 °C | 0.24 °C | 0.59 °C | -0.09 °C | 0.55 °C | 0.62 °C | 0.58 °C | 0.91 °C | 0.69 °C | 1.54 °C |
| Cc1[nH]c(/C=C2\C(=O)Nc3ccccc32)c(C)c1CCC(=O)O [Orantinib (TSU-68, SU6668)] | 0 °C | 2.74 °C | 0.04 °C | 9.53 °C | 0.65 °C | 5.03 °C | 0 °C | 8.78 °C | 4.57 °C | 0.53 °C |
| N#Cc1cnc(Nc2cc(NC[C@H]3CNCCO3)c(C(F)(F)F)cn2)cn1 | 3.09 °C | 0.4 °C | 0.6 °C | 0.36 °C | 0.89 °C | 0.52 °C | 1.11 °C | 1.35 °C | 1.02 °C | 0.96 °C |
| CCN(CC)CCCC(C)Nc1nc(C)cc(Nc2ccc3nc(C)cc(N)c3c2)n1 (stereo not given) | 1.05 °C | 0.18 °C | 0.55 °C | -0.21 °C | 0.33 °C | 0.59 °C | 0.25 °C | 0.62 °C | 0.87 °C | 0.23 °C |
| COc1ccc(CNC(=O)Nc2ncc([N+](=O)[O-])s2)cc1 | 0.37 °C | -0.05 °C | 0.67 °C | 0.15 °C | 0.48 °C | 0.41 °C | 0.22 °C | 0.93 °C | 1.93 °C | 0.59 °C |
| CC(C)NC(=O)C1CCC(n2c(NC(=O)c3ccc(F)cc3)nc3ccc(CN4CCC(C(C)(C)O)CC4)cc32)CC1 (stereo not given) [Belizatinib (TSR-011)] | 1.72 °C | 1.61 °C | 0.67 °C | 6.22 °C | 1.09 °C | 0.85 °C | 3.76 °C | 6.28 °C | 1.98 °C | 0.49 °C |
| CC(C)NC(=O)COc1cccc(-c2nc(Nc3ccc4[nH]ncc4c3)c3ccccc3n2)c1 | 1.3 °C | 0.55 °C | 0.76 °C | -0.25 °C | 0.71 °C | 0.77 °C | 0.84 °C | 1.5 °C | 1.83 °C | 0.68 °C |
| CNS(=O)(=O)Nc1nccc(Cc2c(C)c3ccc(Oc4ncccn4)cc3oc2=O)c1F | 0.52 °C | -0.03 °C | 0.37 °C | 0.7 °C | 0.15 °C | 0.4 °C | 0.57 °C | -0.07 °C | 0.35 °C | 0.2 °C |
| C=CCc1ccc(O)c(-c2ccc(O)c(CC=C)c2)c1 [Honokiol] | -0.57 °C | 0.26 °C | 0.72 °C | -0.04 °C | 0.52 °C | 0.5 °C | 0.47 °C | 0.36 °C | 1.32 °C | 0.48 °C |
| C[C@H](Nc1ncnc2nc[nH]c12)c1cc2cccc(Cl)c2c(=O)n1-c1ccccc1 [Duvelisib (IPI-145, INK1197)] | -1.36 °C | 2.02 °C | -0.19 °C | -0.34 °C | -0.31 °C | 0.38 °C | 0.72 °C | -1.37 °C | 0.01 °C | 0.58 °C |
| C[C@@H](Oc1ccc2[nH]nc(/C=C/c3cnn(CCO)c3)c2c1)c1c(Cl)cncc1Cl | 13.1 °C | 7.93 °C | 0.05 °C | 10.5 °C | 9.48 °C | 6.65 °C | 6.58 °C | 12.3 °C | 5.56 °C | 1.48 °C |
| O=c1nc(N2CCOCC2)oc2c(-c3cccc4c3sc3ccccc34)cccc12 | 0.04 °C | -0.35 °C | -0.14 °C | -0.44 °C | -0.35 °C | 0.04 °C | -0.24 °C | -0.68 °C | 0.64 °C | 0.24 °C |
| CO[C@@H](C(=O)N1Cc2[nH]nc(NC(=O)c3ccc(N4CCN(C)CC4)cc3)c2C1)c1ccccc1 | 6.97 °C | 0.95 °C | 0.25 °C | 4.21 °C | 0.41 °C | -0.04 °C | 3.61 °C | 4.16 °C | 2.5 °C | 1.51 °C |
| O=c1c(O)c(-c2ccc(O)c(O)c2)oc2cc(O)cc(O)c12 [Quercetin] | 3.32 °C | 0.4 °C | 0.73 °C | 5.69 °C | 2.91 °C | 2.18 °C | 2.6 °C | 4.71 °C | 3.37 °C | 0.61 °C |
